The record followed here is PubChem BioAssay (NCATS).

Results filed as inconclusive are left out. Unmarked numbers belong to inactive results. Activity calls are given as the source filed them. Calls follow the shape of the dose curve; as a rule, active = well fitted curve in the direction sought with a large enough effect; inconclusive = small, poorly fitted or top-dose-only effect, or another doubt; inactive = no such curve, though single readings can be large; an effect the other way counts as inactive or inconclusive.

One test deals with CRL-7250. Briefly: Cytotoxic Profiling of Annotated Libraries Using Quantitative High-Throughput Screening (AID 1296008). Also: nearly all actives have a fitted effect of over 60% in size. Also: potency is read from the fitted curve at half-maximal effect. As to conditions: Five cell lines viability, CellTiter-Glo ATP luminescence, 48-72 h; max response: stronger effect = lower value. The procedure, abridged:
(§1)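 Compounds were pin-transferred onto cells and incubated 48 or 72 hr at 37 degree Celsius, 95% humidity. CellTiter-Glo was added, plates sat 10 min at room temperature, then ATP-coupled luminescence was imaged as the viability read-out.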
On the technique in general: In ATP-based viability assays light output follows the ATP content of the culture.

The next test has as its system HaCat. The description is as above. As to conditions: Five cell lines viability, CellTiter-Glo ATP luminescence, 48-72 h; max response: stronger effect = lower value. An outline of the steps:
as §1

Another test relates to KB-3-1. Described as above. The settings on record: Five cell lines viability, CellTiter-Glo ATP luminescence, 48-72 h; max response: stronger effect = lower value. An outline of the steps: as §1
In another test the test system is NIH3T3. The description is as above. The settings on record: Five cell lines viability, CellTiter-Glo ATP luminescence, 48-72 h; max response: stronger effect = lower value. An outline of the steps: as §1
The next test relates to C33A. Put plainly: Primary qHTS to identify gynecologic anti-cancer compounds using libraries of approved drugs and bioactive compounds (AID 1345084). Also: nearly all actives have a fitted effect of over 55% in size. The settings on record: Gynecologic cancer cell panel viability, ATPlite luminescence, 48 h; series mostly up to 57.5 µM. An outline of the steps:
(§2)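 Cells, 1,000 per well, were allowed to settle for 16 h at 37 C before compound addition. Five concentrations were tested for 48 h, and viability was read by ATPlite luminescence after 15 min at room temperature.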
For orientation: In qHTS, concentration-response curves come from the screen itself.

The test system of a further test is CAOV3. Described as above. As to conditions: Gynecologic cancer cell panel viability, ATPlite luminescence, 48 h; series mostly up to 57.5 µM. The procedure, abridged: as §2
In the next test the test system is CASKI. The description is as above. As to conditions: Gynecologic cancer cell panel viability, ATPlite luminescence, 48 h; series mostly up to 57.5 µM. An outline of the steps: as §2
Another test relates to Es-2. Described as above. As to conditions: Gynecologic cancer cell panel viability, ATPlite luminescence, 48 h; series mostly up to 57.5 µM. An outline of the steps:
as §2

The subject of the next test is HeLa. Described as above. The settings on record: Gynecologic cancer cell panel viability, ATPlite luminescence, 48 h; series mostly up to 57.5 µM. The procedure, abridged:
as §2

The subject of a further test is Hek293T. Described as above. The settings on record: Gynecologic cancer cell panel viability, ATPlite luminescence, 48 h, control line for the selectivity index; series mostly up to 57.5 µM. The procedure, abridged: as §2
In another test the test system is JEG-3. The test is described as above. As to conditions: Gynecologic cancer cell panel viability, ATPlite luminescence, 48 h; series mostly up to 57.5 µM. The procedure, abridged: as §2
The subject of another test is OV90. The description is as above. As to conditions: Gynecologic cancer cell panel viability, ATPlite luminescence, 48 h; series mostly up to 57.5 µM. An outline of the steps: as §2
The next test has as its system PA-1. The test is described as above. As to conditions: Gynecologic cancer cell panel viability, ATPlite luminescence, 48 h; series mostly up to 57.5 µM. The procedure, abridged: as §2
% is scaled to controls: 0 for no effect and ±100 for the full control effect.

As for `O=C(CSc1nc2ccccc2c(=O)n1-c1ccccc1)Nc1ccc2c(c1)CCC2`, the max response was 1.59% in the test with CRL-7250, -10.2% in the test with HaCat and -0.829% in the test with NIH3T3. Also, the call in the test on KB-3-1 was inactive. Moreover, the Potency result in the test on C33A, in the test with CAOV3, with CASKI, with Es-2, with HeLa and in the test on Hek293T was “inactive” throughout. Further, the Potency result in the test on JEG-3, in the test on OV90 and in the test on PA-1 was “inactive” each time.
For `C/C=C/C=C/C=C/C(=O)O[C@@H]1C=C(CO)C(O)(C(=O)OC)[C@@]2(C)CCCC(C)(C)C12` (stereo partly specified), the max response with CRL-7250 is -4.29%; in the test on HaCat, 2.7%; with KB-3-1, -3.74%; with NIH3T3, 4.09%. Besides, the Potency result in the test with C33A, in the test on CAOV3, with CASKI, in the test on Es-2, in the test on HeLa and with Hek293T was “inactive” in each case. Moreover, the Potency entry in the test on JEG-3, in the test with OV90 and with PA-1 was “inactive” each time.
For the compound `Nc1nc2c(s1)CCN(Cc1ccc(Cl)cc1)CC2`, the outcome in the test with CRL-7250 was inactive. The max response in the test with HaCat is -24.3%; in the test with KB-3-1 it was 6.96%; in the test on NIH3T3 it was 0.621%. For the same compound, the Potency entry with C33A, in the test on CAOV3, in the test on CASKI, in the test with Es-2, with HeLa and in the test with Hek293T was “inactive” each time. The Potency result in the test on JEG-3, in the test with OV90 and in the test on PA-1 was “inactive” in each case.
Take `C=CC1(C)CC(O)C(C(=C)C(=O)OC)C(O)C1C(=C)CO` (stereo unspecified): the max response in the test on CRL-7250 was -28%; in the test with HaCat, -2.8%; with KB-3-1 it was 0.16%; in the test on NIH3T3, -4.78%. Also, the Potency result with C33A, with CAOV3, in the test on CASKI, with Es-2, in the test with HeLa and with Hek293T was “inactive” each time. Moreover, the Potency entry with JEG-3, in the test with OV90 and with PA-1 was “inactive” each time.
As to `COc1c2c(c(C)c3c1C(=O)OC3)O[C@@]1(C)C[C@@H](OC(C)=O)[C@]34O[C@](OC)(CC[C@]3(C)[C@H]1C2)OC4(C)C`, the max response in the test on CRL-7250 was -3.21%; in the test on HaCat it was -9.22%; with KB-3-1, 1.98%; with NIH3T3, 4.28%. In addition, the Potency result in the test with C33A, in the test with CAOV3, in the test on CASKI, in the test with Es-2, in the test on HeLa and in the test with Hek293T was “inactive” each time. For the same compound, the Potency entry in the test on JEG-3, with OV90 and with PA-1 was “inactive” throughout.
Consider `COc1ccc(Sc2ccc(NC(=O)c3ccccc3Cl)cc2C#N)cc1`, for which the max response was -14.2% in the test with CRL-7250, -11.3% with HaCat, -1.86% in the test with KB-3-1 and -6.24% in the test with NIH3T3. The Potency entry in the test with C33A, with CAOV3, in the test on CASKI, in the test with Es-2, with HeLa and with Hek293T was “inactive” throughout. For the same compound, the Potency result in the test with JEG-3, in the test on OV90 and in the test with PA-1 was “inactive” each time.
Regarding `C[C@H]1CO[C@@H]2Cn3cc(C(=O)NCc4ccc(F)cc4F)c(=O)c(O)c3C(=O)N12`, the max response was -9.56% with CRL-7250, 1.95% in the test on HaCat, -18.7% in the test with KB-3-1 and 2.62% in the test on NIH3T3. Besides, the Potency entry in the test with C33A, with CAOV3, in the test with CASKI, with Es-2, in the test on HeLa and in the test with Hek293T was “inactive” each time. Further, the Potency entry in the test on OV90 and in the test on PA-1 was “inactive” each time.
Take `Fc1ccc(-c2nc(-c3ccccc3F)[nH]c2-c2ccncc2)cc1`: the results for the max response with CRL-7250, in the test with HaCat and with NIH3T3 were 3.37%, 4.02% and 4.47%, respectively. For the same compound, in the test on KB-3-1, the result was inactive. The Potency entry with C33A, with CAOV3, with CASKI, in the test on Es-2, with HeLa and in the test on Hek293T was “inactive” throughout. Moreover, the Potency result with JEG-3 and in the test with PA-1 was “inactive” each time.
Regarding `Cc1cc(F)ccc1-c1nc(NCCN=C(N)NC#N)nc2c1ccc(=O)n2-c1c(F)cccc1F`, the max response with CRL-7250 was 1.44%; with HaCat it was 4.96%; in the test with KB-3-1, 0.209%; in the test on NIH3T3, 4.3%. Further, the Potency entry in the test with C33A, with CAOV3, in the test with CASKI, with Es-2, with HeLa and with Hek293T was “inactive” throughout. Also, the Potency entry in the test with JEG-3, with OV90 and with PA-1 was “inactive” throughout.
Consider `C[C@@H]1O[C@@H](O[C@H]2[C@H](O[C@H]3CC[C@@]4(C)C(CC[C@]5(C)C4C=C[C@]46OC[C@@]7(CCC(C)(C)C[C@H]74)[C@@H](O[C@@H]4O[C@@H](C)[C@H](O)[C@@H](O)[C@H]4O)C[C@]65C)[C@]3(C)CO)O[C@H](CO)[C@@H](O)[C@@H]2O[C@@H]2O[C@H](CO)[C@@H](O)[C@H](O)[C@H]2O)[C@H](O)[C@H](O)[C@H]1O` (stereo partly specified), for which the max response in the test with CRL-7250 was -7.16%; with HaCat, -9.32%; in the test on KB-3-1 it was -1.23%; with NIH3T3 it was -25.1%. The activity change, negative = cytotoxicity is -27.7% [at 11.6 µM] in the test with C33A; 9.8% [at 11.6 µM] with CAOV3; -9.63% [at 11.6 µM] in the test on CASKI; -13.3% [at 11.6 µM] in the test on Es-2; 21.7% [at 11.6 µM] in the test with HeLa; -8.24% [at 11.6 µM] in the test on Hek293T. Moreover, the activity change, negative = cytotoxicity in the test with JEG-3 is -15.7% [at 11.6 µM]; in the test on PA-1, 2.51% [at 11.6 µM].
For the compound `O=C(COc1ccc(C(=O)c2ccccc2)cc1)NC1CCN(Cc2ccccc2)CC1`, in the test on CRL-7250, the Potency was 8.2 µM (active). For the same compound, the max response in the test on HaCat is -11.4%; in the test on KB-3-1, -23%; in the test with NIH3T3, -2.94%. The Potency entry in the test on CAOV3, in the test with CASKI, in the test with Es-2, in the test with HeLa, in the test with JEG-3 and in the test with PA-1 was “inactive” in each case.
As for `CC(=O)OC1C(=O)C2C3OCC4=C3[C@@](C)(CC[C@@H]4O)CC[C@]2(C)[C@H]1C(C)C` (stereo partly specified), the max response with CRL-7250 is 0.411%; with HaCat it was -13.7%; in the test on KB-3-1 it was 4.67%; in the test on NIH3T3, 1.97%. The Potency entry with C33A, with CASKI, in the test on Es-2, in the test with HeLa, in the test on Hek293T and with JEG-3 was “inactive” each time. The Potency entry in the test with OV90 and with PA-1 was “inactive” each time.
As to `CNCc1cc(-c2ccccc2F)n(S(=O)(=O)c2cccnc2)c1`, the max response is -3.13% in the test with CRL-7250, -5.62% with HaCat, -0.384% with KB-3-1 and 0.556% in the test with NIH3T3. Also, the Potency result with C33A, in the test with CASKI, in the test with Es-2, in the test with HeLa, with Hek293T and in the test on JEG-3 was “inactive” each time. For the same compound, the Potency result in the test on OV90 and in the test on PA-1 was “inactive” throughout.
